Experimental data as given in PubChem BioAssay (NCI).
The panel holds about 83,000 compounds, 20% with a hit somewhere; the sample as a whole holds those more often.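 Testing used 96-well plates and a 48-hour single-concentration exposure. Example: -40 means 40% of the starting cells died.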 A number with no mark means an inactive call. Activity calls are given as the source filed them. Rule for the calls: active = growth percent below 10; inactive = the rest.

Key:
Assay in all cases: NCI-60 one-dose screen, 48 h (100 = growth as untreated, 0 = no growth, -100 = all killed)
[1] = test system: DU-145 prostate; details: 10 µM unless noted
[2] = test system: K-562 leukemia; details: 10 µM unless noted
[3] = test system: MALME-3M melanoma; details: 10 µM unless noted
[4] = test system: MDA-MB-231 breast; details: 10 µM unless noted
[5] = test system: RXF 393 renal; details: 10 µM unless noted
[6] = test system: SF-268 CNS; details: 10 µM unless noted
[7] = test system: SF-295 CNS; details: 10 µM unless noted
[8] = test system: SF-539 CNS; details: 10 µM unless noted
[9] = test system: UACC-257 melanoma; details: 10 µM unless noted
[10] = test system: M14 melanoma; details: 10 µM unless noted
[11] = test system: HCT-15 colon; details: 10 µM unless noted
[12] = test system: HT29 colon; details: 10 µM unless noted
[13] = test system: SNB-19 CNS; details: 10 µM unless noted
[14] = test system: U251 CNS; details: 10 µM unless noted
[15] = test system: PC-3 prostate; details: 10 µM unless noted
[16] = test system: SK-MEL-5 melanoma; details: 10 µM unless noted
[17] = test system: UACC-62 melanoma; details: 10 µM unless noted
[18] = test system: LOX IMVI melanoma; details: 10 µM
[19] = test system: SK-MEL-28 melanoma; details: 10 µM unless noted

| SMILES | growth [1] | growth [2] | growth [3] | growth [4] | growth [5] | growth [6] | growth [7] | growth [8] | growth [9] | growth [10] | growth [11] | growth [12] | growth [13] | growth [14] | growth [15] | growth [16] | growth [17] | growth [18] | growth [19] |
| --- | --- | --- | --- | --- | --- | --- | --- | --- | --- | --- | --- | --- | --- | --- | --- | --- | --- | --- | --- |
| COc1ccc2[nH]c(=O)c(CSc3nccc(-c4ccc(OC)c(OC)c4)n3)cc2c1 | 37.4% | 11.4% | -2.09% (active) | 6.47% (active) | -13.7% (active) | 28% | -30.4% (active) | 24.7% | 38.9% | 47.8% | 16.4% | 16.2% | 21.4% | 26% | 5.92% (active) | -1.05% (active) | 27.9% | 24.5% | 42.7% |
| O=c1oc2ccc(Br)cc2cc1C1=CSc2nc3sc4c(c3c(=O)n2N=C1)CCCC4 | 107% | 97.1% | 89% | 88.2% | 167% | 101% | 101% | 100% | 90.9% | 92.4% | 95.1% | 108% | 97% | 99.3% | 76.7% | 96.9% | 71.7% | 86.4% | 105% |
| Cn1cc(NC(=O)c2cc(NC(=O)c3ccc(C#Cc4ccccc4)cc3)cn2C)cc1C(=O)NCCCN1CCOCC1 | 56.4% | -41.5% (active) | -84.8% (active) | 4.99% (active) | -4.28% (active) | 63.2% | -81.9% (active) | -85.5% (active) | -28.8% (active) | -86.4% (active) | -59.4% (active) | -71.2% (active) | 73.3% | -70.1% (active) | 29.8% | -92% (active) | -90.9% (active) | -100% (active) | -91.8% (active) |
| O=c1[nH]c(=O)c2c(-c3cc4ccccc4oc3=O)ccnc2[nH]1 | 88% | 106% | 64% | 64.9% | 69.5% | 79.6% | 3.14% (active) | 70.2% | 103% | 91.4% | 81.4% | 102% | 75.5% | 19.5% | 85.4% | 89% | 82.7% | 65.3% | 115% |
| CC12CC[C@@H]3[C@]4(C)COC(c5cn[nH]c5-c5cccc(Br)c5)O[C@@H]4CC[C@@]3(C)[C@@H]1CC(C1=CCOC1=O)O2 (stereo partly drawn) | 53.5% | 15% | 37.7% | 35.1% | 6.19% (active) | 47% | 34.9% | 54.8% | 41.8% | 22.3% | 23.3% | 23.2% | 51.2% | 32.1% | 12.9% | 3.56% (active) | 20.9% | -8.01% (active) | 34% |
| Cc1ccc2c(c1)nc(-c1ccccc1)n2CC(=O)N=Nc1c(O)[nH]c2ccc(Br)cc12 | -10.8% (active) | -7.04% (active) | -85.7% (active) | -76.4% (active) | -79.9% (active) | 0.768% (active) | -80.6% (active) | -91.1% (active) | -51.5% (active) | -54.6% (active) | -79.9% (active) | -67.6% (active) | -30.8% (active) | -74.3% (active) | -78% (active) | -57.3% (active) | -87.4% (active) | -93.6% (active) | -88.3% (active) |
| C=C1CC[C@@H]2[C@]3(C)COC(c4cn[nH]c4-c4cccc(Cl)c4)O[C@@H]3CC[C@@]2(C)[C@@H]1C/C=C1/C(=O)OCC1O (stereo partly drawn) | 25.5% | 5% (active) | -50.7% (active) | -52.7% (active) | -91% (active) | 34.3% | -32.8% (active) | -89.8% (active) | -33.1% (active) | -73.4% (active) | -59.2% (active) | 0.309% (active) | 5.54% (active) | -85.8% (active) | -0.106% (active) | -79.6% (active) | -86.9% (active) | -100% (active) | -76.6% (active) |
| Cn1cc(-c2cc3nc(-c4cn(C)c5ncc(Br)cc45)cc(N)n3n2)c2cc(Cl)ccc21 | -58.3% (active) | -29.2% (active) | -91.9% (active) | -85.5% (active) | -64.4% (active) | 20.1% | -72.5% (active) | -96.9% (active) | -82.7% (active) | -86.8% (active) | -77.6% (active) | -89.2% (active) | -74.2% (active) | -67.9% (active) | -62.5% (active) | -77.1% (active) | -96% (active) | -95.1% (active) | -90.7% (active) |
| COc1cc(NC(=O)c2cccc(C3CCc4c(cc(OC)c(OC)c4OC)O3)c2)cc(OC)c1OC (stereo not drawn) | 11.6% | 15% | 21% | 28.3% | 47.4% | 73.1% | 8.61% (active) | -8.73% (active) | 33.7% | 22.2% | 7.46% (active) | 3.59% (active) | 27.1% | 13.5% | 18.2% | -58% (active) | -28.6% (active) | – | 38.9% |
| CC12CC[C@@H]3[C@]4(C)COC(c5cn[nH]c5-c5cccc(Cl)c5)O[C@@H]4CC[C@@]3(C)[C@@H]1CC(C1=CCOC1=O)O2 (stereo partly drawn) | 56.6% | 25% | 40.5% | 36.4% | 18.3% | 45.5% | 35.4% | 58.2% | 43.3% | 25.3% | 35.1% | 28% | 56.8% | 38.6% | 12.6% | 8.92% (active) | – | – | 36.3% |
| COc1cc2oc(-c3cccc(C(=O)Nc4ccc(Cl)cc4)c3)cc(=O)c2c(OCCNC(=O)[C@H](CCC(=O)OC(C)(C)C)NC(=O)OC(C)(C)C)c1OC | 108% | 81.5% | 106% | 85.4% | 84.3% | 81.8% | 94.5% | 87.8% | 107% | 106% | 100% | 108% | 94.8% | 96.8% | 83.5% | 89.3% | 82% | – | 99.2% |
| CC(=O)/C=C/c1cccc2c1C(=O)NC(C)(c1cc3cc(Br)ccc3oc1=O)N2 (stereo not drawn) | 19.1% | 0.91% (active) | 31.3% | 18% | -12.9% (active) | 56.1% | 39% | 19.2% | 27.2% | 31.4% | 14.6% | 27.6% | 51.8% | 18.6% | 21.6% | 13.1% | – | – | 58.8% |
| COc1ccc(NC(=O)Cn2c3c(sc2=O)[C@H]2[C@@H](O)[C@@H](O)[C@H](O)[C@@H]2CS3)cc1 | 109% | 95.6% | 102% | 107% | 114% | 102% | 105% | 101% | 102% | 103% | 104% | 110% | 106% | 99.7% | – | 106% | 99.8% | – | 103% |
| O=C(N1c2ccccc2Sc2ccccc21)n1ccc2cccnc21 | 86.6% | 19.5% | 75.5% | 69.3% | 83.7% | 80.8% | 81% | 76.6% | 61.1% | 70.1% | 40.2% | 60.7% | 74.3% | 51.3% | 39.8% | 45.9% | – | 44.8% | 76.9% |
| CC12CC[C@@H]3[C@]4(C)COC(c5cn[nH]c5-c5ccc(Br)cc5)O[C@@H]4CC[C@@]3(C)[C@@H]1CC(C1=CCOC1=O)O2 (stereo partly drawn) | 69.5% | 19.4% | 70.2% | 66% | 37% | 50.1% | 48.7% | 69.9% | 55.2% | 38.8% | 42.2% | 47.6% | 59.4% | 53% | 24.2% | 32.4% | – | 22.1% | 47.1% |
| COc1ccc(-c2nc3cc(C)ccc3n2CC(=O)N=Nc2c(O)[nH]c3ccc(Br)cc23)cc1 | 16.1% | 9.75% (active) | -59.4% (active) | -28.1% (active) | -52.7% (active) | 23% | -61.4% (active) | -67.1% (active) | 1.58% (active) | -58.2% (active) | -66.1% (active) | -67.4% (active) | 29.2% | -63.1% (active) | 13.9% | -45.6% (active) | -42.8% (active) | – | -53.8% (active) |
